According to the supplement of paper PMC7156485:
± gives the standard deviation of the averaged measurements.

What was measured:
Details in all cases: concentration: 10 µM; 24 h
HCC1569 [1] = assay: cell number relative to DMSO (% of DMSO); higher = more cells (less growth inhibition / toxicity)
In short: (§1)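 H1.0 nuclear intensity or cell number is expressed as percent of the plate control, with the median of replicates taken. HCC1569 and TDF cells were treated with compounds at 10 µM for 24 h at 37 °C, in triplicate, then fixed and immunostained for H1.0 with DAPI as a nuclear stain. HCC1569 values were smoothed to correct for positional effects.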

TDF [2] = assay: as above
In short: as §1

TDF [3] = assay: H1.0 immunofluorescence intensity relative to DMSO (% of DMSO); higher = stronger H1.0 induction, active = 120 or more
In short: as §1

HCC1569 [4] = assay: H1.0 immunofluorescence intensity relative to DMSO (% of DMSO); higher = stronger H1.0 induction, active = 140 or more
In short: as §1
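For H1.0 immunofluorescence intensity relative to DMSO in this document: TDF is a line of transformed human dermal fibroblasts of mesenchymal origin.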
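For cell number relative to DMSO in this document: TDF denotes transformed human dermal fibroblasts of mesenchymal origin.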

| SMILES | cell number (HCC1569 [1]) | cell number (TDF [2]) | H1.0 immunofluorescence intensity (TDF [3]) | H1.0 immunofluorescence intensity (HCC1569 [4]) |
| --- | --- | --- | --- | --- |
| CCCc1nc(C)c2c(=O)nc(-c3cc(S(=O)(=O)N4CCN(CC)CC4)ccc3OCC)[nH]n12 [Vardenafil] | 105 | 108 | 91 (inactive) | 100 (inactive) |
| CC[N+](CC)(CC)CCOc1ccc(C=Cc2ccccc2)cc1.[I-] | 99.7 | 72.2 | 104 (inactive) | 111 (inactive) |
| CCCN(CCC)CC1CCCCN1CCNC(=O)N1c2ccccc2C(=O)Nc2cccnc21 (stereo not drawn) | 98.5 | 112 | 87.8 (inactive) | 100 (inactive) |
| CC=Cc1ccc(OC)cc1 [Anethole, trans-] | 96.1 | 81.4 | 107 (inactive) | 105 (inactive) |
| CCCCCC(O)C=CC=CCCCCCCCCCC(=O)O (stereo not drawn) | 99.4 | 90.3 | 95.7 (inactive) | 96.8 (inactive) |
| CS(=O)(=O)O.CSc1ccc2c(c1)C(N1CCN(C)CC1)Cc1ccccc1S2 (stereo not drawn) [Methiothepin mesylate] | 91.1 | 102 | 111 (inactive) | 128 (inactive) |
| COc1cc(Oc2ccnc3cc(OC)c(OC)cc23)ccc1NC(=O)NC(C)c1nccs1 (stereo not drawn) | 68.5 | 47 | 99.9 (inactive) | 124 (inactive) |
| CN(C)[C@@H]1CCc2[nH]c3ccc(NC(=O)c4ccc(F)cc4)cc3c2C1.Cl | 99.2 | 90.8 | 94.9 (inactive) | 114 (inactive) |
| COc1cc2nccc(Oc3ccc(NC(=O)Nc4cc(C)on4)c(Cl)c3)c2cc1OC [Tivozanib] | 79.2 | 101 | 99 (inactive) | 116 (inactive) |
| COc1ccc2c(c1)c(C1=C(c3c[nH]c4ccccc34)C(=O)NC1=O)cn2CCCN(C)C | 83.9 | 99.3 | 98.6 (inactive) | 174 (active) |
| CCCNCC(O)COc1ccccc1C(=O)CCc1ccccc1.Cl (stereo not drawn) [Propafenone hydrochloride] | 95.4 | 103 | 99.2 (inactive) | 102 (inactive) |
| CCCCCCC=CCCCCCCCCCC(=O)O [11(Z)-Octadecenoic acid] | 99.8 | 101 | 112 (inactive) | 105 (inactive) |
| CCc1nc(-c2cccc(C)c2)c(-c2ccnc(NC(=O)c3ccccc3)c2)s1 | 88.3 | 84.4 | 87.8 (inactive) | 120 (inactive) |
| NC1CONC1=O [D-Cycloserine] | 98.8 | 96.8 | 97.5 (inactive) | 92.1 (inactive) |
| Clc1ccccc1C(c1ccccc1)(c1ccccc1)n1ccnc1 [Clotrimazole] | 75.1 | 69.1 | 104 (inactive) | 108 (inactive) |
| CC1=C(C)C(=O)C(CCCCC#CCCCC#CCO)=C(C)C1=O | 99.09 ± 0.2 | 85 ± 1.8 | 104 (inactive) | 103 (inactive) |
| CCCCCCCCOC(=O)C=Cc1ccc(O)c(O)c1 [n-Octyl caffeate] | 54.1 | 78.8 | 93.6 (inactive) | 120 (inactive) |
| COc1cc(C2Oc3cc(C4Oc5cc(O)cc(O)c5C(=O)C4O)ccc3OC2CO)ccc1O (stereo not drawn) [Silymarin] | 102 | 93.6 | 95.5 (inactive) | 88.3 (inactive) |
| Nc1ncn(C2OC(CO)C(O)C2O)c(=O)n1 (stereo not drawn) [5-azacytidine] | 65.7 | 78 | 101 (inactive) | 150 (active) |
| Cc1ccc(C(=O)c2ccc(CC(=O)O)n2C)cc1 [Tolmetin] | 101 | 99 | 104 (inactive) | 104 (inactive) |
| CC(CN1c2ccccc2Sc2ccccc21)N(C)C.Cl (stereo not drawn) | 105 | 105 | 110 (inactive) | 112 (inactive) |
| O=C1Cc2c([nH]c3ccc(Br)cc23)-c2ccccc2N1 [Kenpaullone] | 76.3 ± 6.3 | 93.1 ± 3.2 | 91.6 (inactive) | 101 (inactive) |
| O=C1NC(=O)C(c2ccccc2)(c2ccccc2)N1 [5,5-Diphenylhydantoin] | 99.8 | 108 | 89.2 (inactive) | 100 (inactive) |
| C[N+](C)(C)CCOC(=O)CCC(=O)OCC[N+](C)(C)C.[Cl-].[Cl-] [Succinylcholine chloride] | 100 | 113 | 95.5 (inactive) | 84.7 (inactive) |
| CCCCCC(O)C=CC=CCCCCCCCC(=O)O (stereo not drawn) | 96 | 97.2 | 96.4 (inactive) | 101 (inactive) |
| COc1cc(O)c2c(c1)oc(=O)c1c3cc(O)c(O)cc3oc21 [Wedelolactone] | 91.7 | 74.8 | 101 (inactive) | 91.6 (inactive) |

| SMILES | cell number (HCC1569 [1]) | cell number (TDF [2]) | H1.0 immunofluorescence intensity (TDF [3]) | H1.0 immunofluorescence intensity (HCC1569 [4]) |
| --- | --- | --- | --- | --- |
| CN1CCCC1c1cccnc1.Cc1ccc(C(=O)OC(C(=O)O)C(OC(=O)c2ccc(C)cc2)C(=O)O)cc1 (stereo not drawn) [(+)-Nicotine (+)-di-p-toluoyl tartrate] | 102 | 109 | 88.1 (inactive) | 99.5 (inactive) |
| O=C1CCC(N2C(=O)c3ccccc3C2=O)C(=O)N1 (racemic) | 103 | 108 | 99.5 (inactive) | 99.3 (inactive) |
| O=C(C=Cc1ccc(O)c(O)c1)c1ccc(OC2OC(CO)C(O)C(O)C2O)c(O)c1O (stereo not drawn) [Marein] | 99.4 | 108 | 92 (inactive) | 91.5 (inactive) |
| NCC1OC(OC2C(N)CC(N)C(OC3OC(CO)C(O)C(N)C3O)C2O)C(O)C(O)C1O.O=S(=O)(O)O (stereo not drawn) [Kanamycin sulfate] | 99.5 | 106 | 99.3 (inactive) | 90.1 (inactive) |
| CN1CCN(C2=Nc3ccccc3Sc3ccc(Cl)cc32)CC1 [Clothiapine] | 103 | 88.9 | 94 (inactive) | 110 (inactive) |
| CC1(NC2=NS(=O)(=O)c3sc(Cl)cc3N2)CC1 | 101 | 90.6 | 96.1 (inactive) | 94.7 (inactive) |
| COc1nccc(-c2c(-c3ccc(F)cc3)ncn2C2CCC(O)CC2)n1 (stereo not drawn) | 100 | 112 | 85.5 (inactive) | 117 (inactive) |
| Cc1cc(F)c(Nc2ncnc3cc(OCc4ccccc4)ccc23)cc1O.Cl | 91.6 | 105 | 94.5 (inactive) | 138 (inactive) |
| Cc1[nH]c(C=C2C(=O)Nc3ccc(S(=O)(=O)Cc4c(Cl)cccc4Cl)cc32)c(C)c1C(=O)N1CCCC1CN1CCCC1 (stereo not drawn) | 75.3 | 22.8 | 133 (active) | 204 (active) |
| Cc1ncc([N+](=O)[O-])n1CCO [Metronidazole] | 102 | 104 | 99.3 (inactive) | 99.3 (inactive) |
| C[C@@H]1CCN(C(=O)CC#N)C[C@@H]1N(C)c1ncnc2[nH]ccc12 | 103 | 109 | 79 (inactive) | 96.3 (inactive) |
| COc1ccc(C(=O)Nc2sc3c(c2C(N)=O)CCCC3)cc1OC | 98.8 | 109 | 94.4 (inactive) | 121 (inactive) |
| O=C(c1cc2cc(O)ccc2[nH]1)c1cc2cc(O)ccc2[nH]1 [Flt-3 Inhibitor II] | 67.1 | 73 | 99.9 (inactive) | 195 (active) |
| COc1ccc2cc1Oc1ccc(cc1)CC1c3cc(c(OC)cc3CCN1C)Oc1c(OC)c(OC)c(OC)c3c1C(C2)N(C)CC3 (stereo not drawn) [Hernandezine] | 93.5 | 93 | 106 (inactive) | 110 (inactive) |
| Nc1nc(N)nc(-c2cc(Cl)ccc2Cl)n1 [Irsogladine] | 105 | 105 | 94.5 (inactive) | 107 (inactive) |
| N#CC(=C(N)Sc1ccccc1N)c1cccc(C(O)c2ccncc2)c1 (stereo not drawn) [MEK Inhibitor I] | 77.2 | 86.8 | 98.7 (inactive) | 176 (active) |
| Oc1ccccc1O [Pyrocatechol] | 73.6 | 87.2 | 93.7 (inactive) | 117 (inactive) |
| COc1cc(C(=O)OCCCN2CCCN(CCCOC(=O)c3cc(OC)c(OC)c(OC)c3)CC2)cc(OC)c1OC [Dilazep] | 107 | 93.1 | 103 (inactive) | 91.6 (inactive) |
| CCCCC#Cc1nc(N)c2ncn(C3OC(C(=O)NCC)C(O)C3O)c2n1 (stereo not drawn) | 93.3 | 99.3 | 95.2 (inactive) | 110 (inactive) |
| Cc1cccc(C)c1OCC(N)C(C)C.I (stereo not drawn) | 103 | 108 | 91.3 (inactive) | 94.3 (inactive) |
| Cl.O=C(c1ccc(OCCN2CCCCC2)cc1)c1c(-c2ccc(O)cc2)sc2cc(O)ccc12 [Raloxifene hydrochloride] | 90.1 | 100 | 109 (inactive) | 121 (inactive) |
| CNCCCN1c2ccccc2CCc2ccccc21.Cl [Desipramine hydrochloride] | 102 | 97.5 | 98.7 (inactive) | 92.6 (inactive) |
| CN(C)c1ccc(O)c2c1CC1CC3C(N(C)C)C(=O)C(C(N)=O)=C(O)C3(O)C(=O)C1=C2O (stereo not drawn) [Minocycline] | 107 | 101 | 110 (inactive) | 88.6 (inactive) |
| CCN1CCCC1CNC(=O)c1cc(S(N)(=O)=O)ccc1OC [(S)-(-)-Sulpiride] | 99.3 | 98.1 | 99.8 (inactive) | 101 (inactive) |
| CC1CC2C3CCC4=CC(=O)C=CC4(C)C3(F)C(O)CC2(C)C1(O)C(=O)CO (stereo not drawn) [Dexamethasone] | 100 | 102 | 81.6 (inactive) | 112 (inactive) |
| Cc1cnc(Nc2ccc(OCCN3CCCC3)cc2)nc1Nc1cccc(S(=O)(=O)NC(C)(C)C)c1 | 67.1 | 43.3 | 116 (inactive) | 189 (active) |
